Measurements as given in PubChem BioAssay AID1159580 (chemical genetic matrix, 2015).
“And” between values parts separate entries of the source, which are not always exact repeats. Identical values can stand only once. Screen size: about 5,500 compounds; about 2,000 (36%) were called active. Not shown: some 18% with an inconclusive outcome. Cut-off read from the data, not from the text of the source: active = normalized growth mostly below about 0.91 (no sharp cut-off); inconclusive = no clear call, values can overlap the other calls; inactive = mostly above about 0.92. Some of the results follow.

Assay: chemical genetic growth profiling, strain panel (AID 1159580);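 note: tested at 20 µM; growth read once vehicle control cultures reached saturation at 30 °C; 1 = growth at the plate median or of vehicle wells; lower values mean less growth of the strain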
Conditions: S. cerevisiae deletion strains, growth OD

Measured: normalized growth

CN[C@@H](C)[C@@H](O)c1ccccc1
inactive: locus YAL021C, strain ccr4, hits give low values 0.987 | locus YAL026C, strain drs2, hits give low values 0.995 | locus YAL030W, strain snc1, hits give low values 0.995 | locus YBL061C, strain skt5, hits give low values 0.992 | locus YBR009C, strain hhf1, hits give low values 1.02 | locus YBR021W, strain FUR4, hits give low values 1.01 | locus YBR023C, strain chs3, hits give low values 0.981 | locus YBR171W, strain sec66, hits give low values 0.993 | locus YBR229C, strain ROT2, hits give low values 0.949 | locus YBR231C, strain swc5, hits give low values 0.996 | locus YBR279W, strain paf1, hits give low values 1 | locus YCL011C, strain gbp2, hits give low values 0.971 | locus YCL016C, strain dcc1, hits give low values 0.987 | locus YCL029C, strain bik1, hits give low values 0.976 | locus YCL069W, strain vba3, hits give low values 0.995 | locus YCR088W, strain abp1, hits give low values 0.995 | locus YDL005C, strain med2, hits give low values 0.994 | locus YDL035C, strain GPR1, hits give low values 0.949 | locus YDL040C, strain nat1, hits give low values 1 | locus YDL074C, strain BRE1, hits give low values 1.01 | locus YDL101C, strain DUN1, hits give low values 1 | locus YDL185W, strain tfp1, hits give low values 0.961 | locus YDL192W, strain arf1, hits give low values 0.989 | locus YDR001C, strain nth1, hits give low values 0.996 | locus YDR069C, strain doa4, hits give low values 0.993 | locus YDR101C, strain arx1, hits give low values 0.998 | locus YDR137W, strain rgp1, hits give low values 0.982 | locus YDR159W, strain sac3, hits give low values 0.943 | locus YDR162C, strain NBP2, hits give low values 0.929 | locus YDR195W, strain ref2 0.977 | locus YDR297W, strain sur2, hits give low values 1 | locus YDR318W, strain mcm21, hits give low values 0.986 | locus YDR334W, strain swr1, hits give low values 1.01 | locus YDR335W, strain msn5, hits give low values 1 | locus YDR388W, hits give low values 0.992 | locus YDR392W, strain spt3, hits give low values 0.911 | locus YDR502C, strain sam2, hits give low values 1.01 | locus YEL003W, strain gim4, hits give low values 0.996 | locus YEL037C, strain rad23, hits give low values 0.985 | locus YEL061C, strain CIN8 (second series), hits give low values 0.989 | locus YEL061C, strain CIN8, hits give low values 0.989 | locus YER015W, strain faa2, hits give low values 1 | locus YER016W, strain bim1, hits give low values 0.984 | locus YER110C, hits give low values 0.987 | locus YER111C, strain swi4, hits give low values 0.996 | locus YER155C, strain BEM2 (second series), hits give low values 0.997 | locus YER155C, strain BEM2, hits give low values 0.999 | locus YER167W, strain BCK2, hits give low values 0.982 | locus YFR010W, strain ubp6, hits give low values 0.992 | locus YGL078C, strain dbp3, hits give low values 0.996 | locus YGL086W, strain mad1, hits give low values 0.996 | locus YGL167C, strain pmr1, hits give low values 1 | locus YGL173C, strain kem1, hits give low values 0.988 | locus YGL227W, strain vid30, hits give low values 0.982 | locus YGL240W, strain doc1, hits give low values 1 | locus YGL248W, strain PDE1, hits give low values 1.01 | locus YGL253W, strain hxk2, hits give low values 0.985 | locus YGR135W, strain pre9, hits give low values 0.989 | locus YGR252W, strain gcn5, hits give low values 1.01 | locus YHR013C, strain ard1, hits give low values 0.961 | locus YHR027C, strain rpn1, hits give low values 1 | locus YHR030C, strain SLT2, hits give low values 0.977 and 1.04 | locus YHR079C, strain IRE1 (second series), hits give low values 0.993 | locus YHR079C, strain IRE1, hits give low values 1.02 | locus YHR094C, strain hxt1, hits give low values 0.985 | locus YHR129C, strain ARP1, hits give low values 0.994 | locus YHR142W, strain chs7, hits give low values 0.976 | locus YHR200W, strain rpn10, hits give low values 0.984 | locus YIL066C, strain RNR3, hits give low values 0.926 | locus YIL073C, strain SPO22, hits give low values 0.973 | locus YIL125W, strain kgd1, hits give low values 0.987 | locus YIR030C, strain dcg1, hits give low values 0.996 | locus YJL092W, strain hpr5, hits give low values 0.999 | locus YJL095W, strain BCK1 (second series), hits give low values 0.994 | locus YJL095W, strain BCK1, hits give low values 1.06 and 1.01 | locus YJL115W, strain asf1, hits give low values 0.999 | locus YJL129C, strain trk1, hits give low values 1.01 | locus YJL134W, strain LCB3, hits give low values 0.98 | locus YJL154C, strain vps35, hits give low values 0.996 | locus YJL164C, strain tpk1, hits give low values 1 | locus YJL166W, strain qcr8, hits give low values 1.01 | locus YJL168C, strain set2, hits give low values 0.995 | locus YJL187C, strain SWE1 (second series), hits give low values 1.03 | locus YJR043C, strain POL32, hits give low values 0.938 | locus YJR066W, strain TOR1, hits give low values 0.982 | locus YKL009W, strain mrt4, hits give low values 0.998
